Measurements: the supplement of paper PMC10646978
± gives the standard deviation.

System: RAW-Dual (murine macrophage reporter line)
Experiment: IRF reporter (Lucia luciferase) activity fold change vs agonist alone; higher = enhanced IRF activity
Details: modulator concentration 10 µM; agonist: MPLA […]
Procedure, shortened: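 Compound reached 10 μM final in each well by pin transfer, onto RAW-Dual murine macrophage reporter cells seeded at 50 000 per well in 384-well plates. After 1 hour at 37 °C, the cells were stimulated overnight with a PRR agonist. SEAP in the supernatant was read with QUANTI-Blue at 620 nm absorbance for NF-κB, and Lucia luciferase was read with QUANTI-Luc luminescence for IRF. Each signal was turned into fold change against the mean agonist-only control on the same plate, and two replicate plates were averaged with propagated errors.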

With `CN(C)CCNC(=O)C(=O)NC(c1ccccc1)c1ccccc1` as the molecule, how does the IRF reporter read?
The IRF reporter was 0.962 ± 0.12.

Which IRF reporter does the source give for `Cc1nc2n(c(=O)c1CCN1CCC(c3noc4cc(F)ccc34)CC1)CCCC2O` (stereo not given) here?
The IRF reporter was 1.14 ± 0.11.

How did the IRF reporter turn out when `Cc1cnc2c(c1N1CCC(Cc3ccccc3)CC1)c(=O)n(C)c(=O)n2C` was run?
Its IRF reporter is 1.07 ± 0.26.

For `COc1ccccc1OCC(O)CN1CCN(CC(=O)Nc2c(C)cccc2C)CC1` (stereo not given), which IRF reporter is on record?
Its IRF reporter is 0.936 ± 0.078.

How did the IRF reporter turn out when `COc1ccccc1N1CCN(CC(O)COc2cccc3ccccc23)CC1.Cl.Cl` (stereo not given) was run?
The IRF reporter was 1.17 ± 0.22.

`COC(=O)C1=C(C)NC(C)=C(C(=O)OC(C)(C)CN(C)CCC(c2ccccc2)c2ccccc2)C1c1cccc([N+](=O)[O-])c1.Cl` (stereo not given) was tested. Which IRF reporter did it give?
The IRF reporter was 2.85 ± 0.23.

`CC[C@@H]1C(=O)N(C)c2cnc(Nc3ccc(C(=O)N[C@H]4CC[C@H](N5CCN(CC6CC6)CC5)CC4)cc3OC)nc2N1C(C)C` was tested. Which IRF reporter did it give?
Its IRF reporter is 0.138 ± 0.012.

How did the IRF reporter turn out when `O=C(O)c1cc2ccccc2[nH]1` was run?
The IRF reporter was 0.889 ± 0.23.

With `CCCOc1ccc(-c2ccc(-c3nc(Cc4ccc(OC)c(OC)c4)no3)cc2)cc1` as the molecule, how does the IRF reporter read?
Its IRF reporter is 1.12 ± 0.12.

For `Cc1ccc(S(=O)(=O)n2cnc3ccccc32)cc1C`, which IRF reporter is on record?
Its IRF reporter is 1.06 ± 0.07.

Which IRF reporter does the source give for `CNCC[C@@H](Oc1cccc2ccccc12)c1cccs1` [Prestw-1708] here?
The IRF reporter was 1.16 ± 0.28.

Which IRF reporter does the source give for `CNC(=NC#N)NCCSCc1nc[nH]c1C` here?
Its IRF reporter is 1.36 ± 0.16.

With `CC(=NN1CCN(Cc2cccc3ccccc23)CC1)c1ccc(O)cc1` as the molecule, how does the IRF reporter read?
The IRF reporter was 0.963 ± 0.14.

`Nc1nc(N)c2nc(-c3ccccc3)c(N)nc2n1` was tested. Which IRF reporter did it give?
The IRF reporter was 1.18 ± 0.18.

`O=C(O)CCCCC1SCC2NC(=O)NC21` (stereo not given) was tested. Which IRF reporter did it give?
The IRF reporter was 1.12 ± 0.25.

For `c1ccc(OCCOc2ccc(Nc3ccnc4cc5ccccc5cc34)cc2)cc1`, which IRF reporter is on record?
Its IRF reporter is 1.78 ± 0.17.

With `CC(C)(C)NCC(=O)Nc1ccc(S(N)(=O)=O)cc1` as the molecule, how does the IRF reporter read?
Its IRF reporter is 1.7 ± 0.2.

`CC(=O)Nc1ccc(S(=O)(=O)N2CCC(Oc3cc(C)nc(C)n3)C2)cc1` (stereo not given) was tested. Which IRF reporter did it give?
Its IRF reporter is 0.983 ± 0.32.

For `O=Cc1c[nH]c2ccccc12`, which IRF reporter is on record?
Its IRF reporter is 1.54 ± 0.16.

`CN(C)CC(c1ccc(O)cc1)C1(O)CCCCC1` (stereo not given) was tested. Which IRF reporter did it give?
The IRF reporter was 1.17 ± 0.092.

How did the IRF reporter turn out when `CCC1OC(=O)C(C)C(OC2CC(C)(OC)C(O)C(C)O2)C(C)C(OC2OC(C)CC(N(C)C)C2O)C(C)(O)CC(C)CN(C)C(C)C(O)C1(C)O` (stereo not given) was run?
The IRF reporter was 0.952 ± 0.088.

How did the IRF reporter turn out when `Cc1cc(C(=O)NCc2sc(-c3ccccc3Cl)nc2C)c(C)o1` was run?
Its IRF reporter is 1.27 ± 0.44.

With `COc1cc2ncnc(Nc3ccc(F)c(Cl)c3)c2cc1OCCCN1CCOCC1.Cl` as the molecule, how does the IRF reporter read?
The IRF reporter was 1.16 ± 0.11.

How did the IRF reporter turn out when `CN(C)c1nc(CNC(=O)CSc2nc3ccccc3o2)nc(N(C)C)n1` was run?
The IRF reporter was 1 ± 0.078.

`CCOc1ccc2nc(NC(=O)c3ccc(Br)cc3F)sc2c1` was tested. Which IRF reporter did it give?
Its IRF reporter is 0.946 ± 0.15.

Which IRF reporter does the source give for `CCS(=O)(=O)c1ccc(-c2ccc(NC(=O)c3cccc(OC)c3OC)cc2)nn1` here?
The IRF reporter was 1.36 ± 0.4.

Which IRF reporter does the source give for `Cc1cn(-c2cc(NC(=O)c3ccc(C)c(Nc4nccc(-c5cnccn5)n4)c3)cc(C(F)(F)F)c2)cn1` here?
The IRF reporter was 1.19 ± 0.33.

`CCN1CCN(c2nc3c(c(=O)[nH]c(=O)n3C)n2CC(O)COc2cc(C)ccc2C(C)C)CC1` (stereo not given) was tested. Which IRF reporter did it give?
Its IRF reporter is 1.48 ± 0.31.

With `Cc1cc(C(O)CCNC(=O)COc2cccc3c2OC(C)(C)C3)c(C)o1` (stereo not given) as the molecule, how does the IRF reporter read?
Its IRF reporter is 0.94 ± 0.13.

How did the IRF reporter turn out when `CCOC(=O)Cc1nnnn1C` was run?
Its IRF reporter is 1.17 ± 0.13.

For `CC[C@@]1(O)C(=O)OCc2c1cc1n(c2=O)Cc2cc3c(CN(C)C)c(O)ccc3nc2-1.Cl`, which IRF reporter is on record?
The IRF reporter was 3.26 ± 0.26.

With `O=C(C=Cc1ccc(-c2cccc(Cl)c2)o1)c1ccc(Cl)cc1` as the molecule, how does the IRF reporter read?
Its IRF reporter is 0.724 ± 0.14.

`COc1ccc(C(=O)Oc2ccc(-c3ccc(C)cc3)cc2)cc1OC` was tested. Which IRF reporter did it give?
The IRF reporter was 1.27 ± 0.15.

For `C#Cc1cccc(Nc2ncnc3cc(OC)c(OCCCCCCC(=O)NO)cc23)c1`, which IRF reporter is on record?
The IRF reporter was 0.581 ± 0.068.

For `O=Cc1ccc(OCc2cccc([N+](=O)[O-])c2)c(Br)c1`, which IRF reporter is on record?
The IRF reporter was 1.49 ± 0.12.

How did the IRF reporter turn out when `O=C(CSc1nc(-c2ccccc2)c(-c2ccccc2)o1)N1CCOCC1` was run?
Its IRF reporter is 1.2 ± 0.12.

For `CN(C)c1ccc(C2N(C)c3ccccc3N2C)cc1`, which IRF reporter is on record?
Its IRF reporter is 1.94 ± 0.25.

`CC(C)(C)C1(O)CC(C(F)(F)F)=NN1C(=O)c1cccc([N+](=O)[O-])c1` (stereo not given) was tested. Which IRF reporter did it give?
Its IRF reporter is 1.01 ± 0.22.

`COc1ccc([N+](=O)[O-])cc1NC(=O)c1ccccc1SC` was tested. Which IRF reporter did it give?
The IRF reporter was 1.17 ± 0.33.

`CC(=O)c1cc(Cl)ccc1OC(=O)c1ccccc1Cl` was tested. Which IRF reporter did it give?
Its IRF reporter is 1.8 ± 0.24.
